Consider 24 compounds from PubChem BioAssay AID504652 (National Center for Advancing Translational Sciences (NCATS), 2011).

In all, about 360,000 compounds went through this assay and about 11,000 (3.1%) were called active. The entries come from a sample that favours actives as a whole. A number with no mark means an inactive call. Rule as the data show it: active = activity change below about -30%; inactive = the rest.
% is scaled to controls: 0 for no effect and ±100 for the full control effect.

For the test, the target named is D(1A) dopamine receptor (Homo sapiens) (UniProt P21728). Kind of test: Antagonist of Human D 1 Dopamine Receptor: qHTS. The note with it: HEK293 TREx D1 cells, calcium flux, dopamine EC80; at 10 µM; stronger effect = lower value. The method, boiled down: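 Inducible Hek293 Trex D1 cells (tetracycline, overnight, 30 C). Calcium dye 30–90 min RT. Antagonist mode: EC80 dopamine added after 180 s compound read.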
Chain of D(1A) dopamine receptor (Homo sapiens) (P21728 whole entry, looked up): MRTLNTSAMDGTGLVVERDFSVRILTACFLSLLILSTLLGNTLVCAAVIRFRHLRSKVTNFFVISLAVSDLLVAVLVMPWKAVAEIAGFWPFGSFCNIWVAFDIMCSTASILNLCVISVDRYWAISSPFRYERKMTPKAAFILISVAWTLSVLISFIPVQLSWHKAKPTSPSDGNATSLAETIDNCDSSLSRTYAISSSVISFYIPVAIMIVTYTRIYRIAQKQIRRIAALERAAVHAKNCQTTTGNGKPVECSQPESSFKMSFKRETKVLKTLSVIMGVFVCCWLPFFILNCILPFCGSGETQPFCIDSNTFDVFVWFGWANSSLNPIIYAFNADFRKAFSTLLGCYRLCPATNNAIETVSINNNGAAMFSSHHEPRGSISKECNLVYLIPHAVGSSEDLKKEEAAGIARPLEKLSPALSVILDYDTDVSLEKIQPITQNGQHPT
(Quantitative high-throughput screening tests each substance at several concentrations.)
In the case of `Nc1nc(NC(=O)/C=C/c2ccc(F)cc2)nn1-c1ccccc1`, the activity change, negative = inhibition is 8.35%.

For the compound `Cc1ccc(C)c(S(=O)(=O)n2cnc3ccccc32)c1`, the activity change, negative = inhibition was 1.78%. As for `COc1ccc(C(=O)NC(=S)Nc2ccccc2N2CCN(S(C)(=O)=O)CC2)cc1OC`, the figure is -7.6%. For the compound `Cn1c(SCC(=O)N2CCCCC2)nc2c(c1=O)SCC2`, the activity change, negative = inhibition was -2.45%. Consider `N#CC(C(=O)c1ccc(S(=O)(=O)N2CCCCCC2)cc1)c1nc2ccccc2[nH]1` (centres undefined), for which the activity change, negative = inhibition is -22.2%. As for `COC(=O)c1ccc(COc2cc([N+](=O)[O-])cc3cccnc23)cc1`, the figure is -0.242%; as for `CCC(=O)c1ccc(OCC(=O)Nc2ccc(N3CCCCC3)cc2)cc1`, 16.6%. Take `O=C(CCc1nc(CN2CCN(S(=O)(=O)c3ccc(F)cc3)CC2)no1)N1CCCCC1`: the activity change, negative = inhibition is 11.3%. For `CC(=O)N[C@@H](C)C(=O)N1CCC(n2nccc2NC(=O)CCCc2ccccc2)CC1`, the activity change, negative = inhibition was -35.7% (active). In the case of `CC(=O)Nc1ccc2nc(SCCOc3cc(C)cc(C)c3)sc2c1`, the activity change, negative = inhibition was -35.7% (active). Regarding `O=C1NC(c2ccccc2)Oc2ccccc21` (centres undefined), the activity change, negative = inhibition is 3.6%. As for `Cc1ccccc1C(=O)N1CCN(c2ccc(NC(=O)c3cccs3)cc2)CC1`, the figure is -61.2% (active); as for `COc1ccc(C(=O)NCCn2nc(C)cc2C)cc1OC1CCN(C(C)=O)CC1`, 1.96%. In the case of `CC(C)n1ncc2c(C(=O)Nc3ccc(CC#N)cc3)cc(C3CC3)nc21` it was -2.28%; in that of `O=C(NCCOc1cccnc1)c1ccc(OC2CCN(Cc3ccccn3)CC2)cc1`, -0.574%; in that of `O=C(NCc1ccco1)C1CCCN(S(=O)(=O)c2cnc[nH]2)C1` (centres undefined), 6.39%. In the case of `CCOC(=O)c1cc2c(=O)n3ccccc3nc2n(CCCOC)c1=NC(=O)C(C)Oc1ccccc1` (centres undefined) it was -0.513%; in that of `CCn1c(=O)c2cc(C(=O)NCCc3ccc(Cl)cc3)sc2c2ccccc21`, 3.78%. Regarding `CCC(=O)NC(NCC1CCCO1)C(Cl)(Cl)Cl` (centres undefined), the activity change, negative = inhibition is -13.3%.

Take `CCc1ccccc1N1C(=O)CN(S(=O)(=O)CC)CC1(C)C(=O)NC1CCCCC1` (centres undefined): the activity change, negative = inhibition was -10.1%. In the case of `COC(=O)c1cc(Oc2ccc(S(=O)(=O)N3CCOCC3)cc2[N+](=O)[O-])cc(C(=O)OC)c1` it was -38.9% (active). For `CCOC(=O)c1ccc(NC(=O)c2ncn(-c3ccccc3)n2)cc1`, the activity change, negative = inhibition was -18.3%. As for `COc1ccc(S(=O)(=O)NCc2cccn2Cc2cccc(C)c2)cc1Cl`, the figure is -21.8%; as for `O=C(c1ccc(Br)o1)N1CCN(CCOc2ccccc2)CC1`, 3.56%.
